This is a sample that favours compounds with a hit; in the whole collection about 3.3% have one here.
Jurkat NFkB inh = inhibitors of the PMA/ionomycin-induced NF-kB reporter in Jurkat cells | PMA/ionomycin-induced NF-kB luciferase reporter, luminescence | inhibition, % at 4 µM | hit rate 0.53% among 330,000 | AID 435003; in the data active = inhibition above about 50%
SMARCA2 activ = SMARCA2 function activation, primary screen; MG213 cells, MMTV-luciferase reporter, dexamethasone, overnight; activation, % at 9.1 µM; hit rate 1% among 370,000; AID 652017; in the data active = activation above about 7.8%
697 NFkB inh = lowers PMA/ionomycin-induced NF-kB signal in 697 B cells | 697 B-cell NF-kB luciferase reporter, 16 h | inhibition, % at 4 µM | hit rate 0.33% among 330,000 | AID 435022; in the data active = inhibition above about 35%
esBAF inh = SWI/SNF esBAF complex inhibition; hit rate 2% among 350,000; reporter increase, % at 12.5 µM; mouse ES cells, Bmi1-luciferase knock-in reporter, 24 h; 100% = twice the neutral-well signal; in the data active = activation above about 40%;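 also: a rise in the Bmi1 reporter signal indicates esBAF inhibition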
Gli-Sufu antag = blocks Gli-Sufu signaling in a luciferase reporter; Sufu-KO-LIGHT fibroblasts, Gli luciferase reporter luminescence; inhibition, % at 5 µM; hit rate 0.74% among 340,000; AID 588413;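 active = inhibition above about 55%, limit read from the data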
Numbers stand for hits; i = inactive; nt = no result given; ! = not active in a repeat.

SMILES	Jurkat NFkB inh	SMARCA2 activ	697 NFkB inh	esBAF inh	Gli-Sufu antag
CC(C)C1CC(=O)NC(SCC(=O)Nc2ccc(Br)cc2)=C1C#N (stereo not drawn)	i	i	i	99	i
COc1cc(NC(=O)c2ccccc2)cc(OC)c1	i	i	i	65	i
Cc1ccc(CNC(=O)CSc2ncn[nH]2)cc1	i	i	i	i	i
O=C(c1ccccc1)C1OC1C(=O)c1ccccc1 (stereo not drawn)	nt	i	nt	53	i
C=CCNc1nc(C(=O)OC(C)C(=O)c2ccc(C)cc2)cs1 (stereo not drawn)	i	i	i	57	i
COc1ccc(C(=O)CNc2ccccc2C#N)cc1	i	i	i	50	i
CC(C)c1ccc(NC(=S)NNC(=O)c2cccnc2)cc1	i	i	i	nt	i
CO[C@@H]1CC[C@H]2CCOc3ccc(C#N)cc3C(=O)N(C)C[C@H](C)C(=O)N(C)C[C@@H]1O2	nt	nt	nt	i	nt
CN1C(=O)c2cc(NS(=O)(=O)c3cccc(F)c3)ccc2OC[C@H]2O[C@H](CC(=O)NCCN3CCCCC3)CC[C@@H]21	nt	nt	nt	i	nt
C[C@@H]1CN([C@H](C)CO)C(=O)c2cc(Br)cnc2O[C@H]1CN(C)CC1CCCC1	nt	nt	nt	i	nt
COc1cccc(C(=O)N/N=C/c2ccc(OC)c(COc3ccccc3C(N)=O)c2)c1	i	i	i	nt	nt
C[C@@H]1CCCCO[C@H](CN(C)C(=O)c2ccccc2)[C@@H](C)CN([C@@H](C)CO)C(=O)c2cc(NS(=O)(=O)c3cccs3)ccc2O1	nt	nt	nt	i	nt
Fc1ccc(NC(=S)Nc2ccc(Cl)cc2)cc1	i	i	i	nt	i
O=C1CNC(=O)c2c(nc3n2CCC3)N1	i	7.8	i	i	i
O=c1sc2ccccc2n1CCOc1ccccc1	i	i	i	45	i
N/C(=N\C(=S)Nc1ccccc1)c1ccccc1	i	i	i	82	i
CCN(CC)c1ccc(NC(=O)c2cnn(CC)c2)cc1	i	i	i	54	i
O=C(Nc1ccc2c(c1)CCC2)C1CCCN(c2ncccn2)C1 (stereo not drawn)	i	i	i	62.0	i
Clc1ccc(CSc2cc3c(nn2)-c2ccccc2CC3)cc1	i	i	i	52	i
Cc1cc(C)c(C#N)c(SCc2ccccc2)n1	i	i	i	i	i
Cc1ccc(-c2ccc3c(c2)O[C@H](CN(C)C(=O)C2CC2)[C@@H](C)CN([C@H](C)CO)S3(=O)=O)cc1	nt	nt	nt	i	nt
C[C@H](CO)N1C[C@H](C)[C@H](CN(C)C(=O)c2ccncc2)Oc2cc(-c3cccc(C#N)c3)ccc2S1(=O)=O	nt	nt	nt	i	nt
CCOC(=O)N=Nc1c(O)n(CC(=O)OC)c2ccccc12	i	i	i	nt	i
O=C(c1cc(COc2ccc(-n3cncn3)cc2)on1)N1CCCC1	i	i	i	i	i
O=C(CSCC(=O)Nc1nc(-c2ccc3c(c2)OCO3)cs1)Nc1nccs1	i	i	i	44	i
SMILES	Jurkat NFkB inh	SMARCA2 activ	697 NFkB inh	esBAF inh	Gli-Sufu antag
O=C(Nc1nnc(C2CC2)s1)c1ccc(Cl)nc1	i	i	i	53	i
CO[C@@H]1CN(C)C(=O)c2ccc(NC(=O)C3CCC3)cc2OC[C@@H](C)N(Cc2cccnc2)C[C@H]1C	nt	nt	nt	i	nt
Cc1ccc(C)c(N2CCN(C(=O)CCc3nc(-c4ccccc4)no3)CC2)c1	nt	i	i	i	i
COc1ccccc1NC(=O)N[C@@H]1CC[C@H](CCNS(=O)(=O)c2ccc(F)cc2)O[C@@H]1CO	nt	nt	nt	i	nt
Cc1ccc(NC(=O)c2cc(-c3cccs3)on2)cc1C	i	i	i	52	i
CCCc1cc(C(=O)NCc2ccc(OC)cc2)no1	i	i	i	i	i
O=C(C[C@H]1CC[C@@H]2NC[C@H](O)COC[C@H]2O1)Nc1nccs1	nt	nt	nt	i	nt
CCC(=O)N1C[C@@H](C)[C@H](OC)CN(C)C(=O)c2ccc(NC(=O)Nc3cccc(F)c3)cc2OC[C@H]1C	nt	nt	nt	i	nt
CC=Cc1ccc2n(c1=O)C[C@@H]1[C@@H](CO)[C@H](C(=O)Nc3ccc(-c4ccccc4)cc3)N(C)[C@H]21 (mixture of isomers)	nt	nt	nt	61.1	nt
O=C1CCC(c2ccc3ccccc3c2)O1 (stereo not drawn)	nt	i	nt	i	i
CC(=O)COc1ccc2c(c1C)O/C(=C\c1ccco1)C2=O	i	i	i	61.3	i
N/C(=N\OC(=O)C1CCCCC1)c1cccc(Br)c1	i	nt	i	44.6	i
O=C(CN1CCOCC1)NCC[C@H]1CC[C@H](NS(=O)(=O)c2ccc(Cl)cc2)[C@H](CO)O1	nt	nt	nt	i	nt
FC(F)(F)c1ccccc1Cc1c(-c2cccc(Cl)c2)nc2ccc(Br)cn12	nt	i	nt	42	nt
Cc1cc(OCc2cc(C(=O)N(C)C3CCOCC3)no2)cc(C)c1Cl	i	i	i	61	i

Screens as filed in PubChem BioAssay.
